Measured values reported in PubChem BioAssay AID1159580 (chemical genetic matrix, 2015).
About 2,000 (36%) of roughly 5,500 compounds were called active. Inconclusive results (about 18%) are left out. Rule as the data show it: active = normalized growth mostly below about 0.91 (no sharp cut-off); inconclusive = no clear call, values can overlap the other calls; inactive = mostly above about 0.92. This is one part of the list.

Test: chemical genetic growth profiling, strain panel (AID 1159580);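 also: tested at 20 µM; growth read once vehicle control cultures reached saturation at 30 °C; 1 = growth at the plate median or of vehicle wells; lower values mean less growth of the strain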
Settings: growth OD

Measured: normalized growth

O=C(Cc1cccs1)NC1C(=O)N2C(C(=O)[O-])=C(C[n+]3ccccc3)CSC12 (stereo unspecified)
inactive: S. cerevisiae deletion strains, locus YJR075W, strain HOC1, active compounds read low 1.01 | S. cerevisiae deletion strains, locus YKL009W, strain mrt4, active compounds read low 0.989 | S. cerevisiae deletion strains, locus YKL068W, active compounds read low 1.01 | S. cerevisiae deletion strains, locus YKL085W, strain MDH1 (second series), active compounds read low 1 | S. cerevisiae deletion strains, locus YKL085W, strain MDH1, active compounds read low 1 | S. cerevisiae deletion strains, locus YKL160W, strain elf1, active compounds read low 1 | S. cerevisiae deletion strains, locus YKL190W, strain CNB1, active compounds read low 1.01 | S. cerevisiae deletion strains, locus YKR001C, strain vps1, active compounds read low 0.992 | S. cerevisiae deletion strains, locus YKR026C, strain gcn3, active compounds read low 0.988 | S. cerevisiae deletion strains, locus YKR091W, strain srl3, active compounds read low 0.985 | S. cerevisiae deletion strains, locus YLL001W, strain dnm1, active compounds read low 0.979 | S. cerevisiae deletion strains, locus YLL026W, active compounds read low 0.997 | S. cerevisiae deletion strains, locus YLL041C, strain sdh2, active compounds read low 0.994 | S. cerevisiae deletion strains, locus YLR027C, strain aat2, active compounds read low 0.989 | S. cerevisiae deletion strains, locus YLR039C, strain RIC1, active compounds read low 1.01 | S. cerevisiae deletion strains, locus YLR058C, strain SHM2, active compounds read low 0.99 | S. cerevisiae deletion strains, locus YLR102C, strain apc9, active compounds read low 0.997 | S. cerevisiae deletion strains, locus YLR221C, strain rsa3, active compounds read low 0.99 | S. cerevisiae deletion strains, locus YLR258W, strain gsy2, active compounds read low 0.986 | S. cerevisiae deletion strains, locus YLR262C, strain YPT6 (second series), active compounds read low 0.973 | S. cerevisiae deletion strains, locus YLR262C, strain YPT6, active compounds read low 1.03 | S. cerevisiae deletion strains, locus YLR268W, strain sec22, active compounds read low 0.979 | S. cerevisiae deletion strains, locus YLR320W, strain mms22, active compounds read low 0.979 | S. cerevisiae deletion strains, locus YLR330W, strain CHS5, active compounds read low 1.01 | S. cerevisiae deletion strains, locus YLR342W, strain FKS1 (second series), active compounds read low 0.956 | S. cerevisiae deletion strains, locus YLR342W, strain FKS1, active compounds read low 0.986 | S. cerevisiae deletion strains, locus YLR357W, strain rsc2, active compounds read low 0.937 | S. cerevisiae deletion strains, locus YLR370C, strain arc18, active compounds read low 0.989 | S. cerevisiae deletion strains, locus YLR371W, strain rom2, active compounds read low 0.985 | S. cerevisiae deletion strains, locus YLR384C, strain iki3, active compounds read low 0.974 | S. cerevisiae deletion strains, locus YLR418C, strain cdc73, active compounds read low 0.949 | S. cerevisiae deletion strains, locus YML016C, strain PPZ1, active compounds read low 0.999 | S. cerevisiae deletion strains, locus YML032C, strain rad52, active compounds read low 0.973 | S. cerevisiae deletion strains, locus YML120C, strain ndi1, active compounds read low 1 | S. cerevisiae deletion strains, locus YML124C, strain tub3, active compounds read low 0.999 | S. cerevisiae deletion strains, locus YMR058W, strain fet3, active compounds read low 0.984 | S. cerevisiae deletion strains, locus YMR078C, strain ctf18, active compounds read low 0.999 | S. cerevisiae deletion strains, locus YMR125W, strain sto1, active compounds read low 0.983 | S. cerevisiae deletion strains, locus YMR129W, active compounds read low 1 | S. cerevisiae deletion strains, locus YMR205C, strain PFK2, active compounds read low 0.978 | S. cerevisiae deletion strains, locus YMR223W, strain ubp8, active compounds read low 0.982 | S. cerevisiae deletion strains, locus YMR231W, strain pep5, active compounds read low 0.991 | S. cerevisiae deletion strains, locus YMR307W, strain GAS1, active compounds read low 0.997 | S. cerevisiae deletion strains, locus YNL067W, strain RPL9B, active compounds read low 1.02 | S. cerevisiae deletion strains, locus YNL071W, strain lat1, active compounds read low 0.999 | S. cerevisiae deletion strains, locus YNL128W, strain TEP1, active compounds read low 1.01 | S. cerevisiae deletion strains, locus YNL153C, strain GIM3, active compounds read low 1.03 | S. cerevisiae deletion strains, locus YNL209W, strain ssb2, active compounds read low 0.984 | S. cerevisiae deletion strains, locus YNL233W, strain BNI4, active compounds read low 1.02 | S. cerevisiae deletion strains, locus YNL248C, strain rpa49, active compounds read low 0.985 | S. cerevisiae deletion strains, locus YNL250W, strain rad50, active compounds read low 0.972 | S. cerevisiae deletion strains, locus YNL271C, strain bni1, active compounds read low 0.992 | S. cerevisiae deletion strains, locus YNL298W, strain CLA4, active compounds read low 0.986 | S. cerevisiae deletion strains, locus YNL307C, strain MCK1, active compounds read low 0.991 | S. cerevisiae deletion strains, locus YNL322C, strain KRE1 (second series), active compounds read low 0.985 | S. cerevisiae deletion strains, locus YNL322C, strain KRE1, active compounds read low 1 | S. cerevisiae deletion strains, locus YNR049C, strain mso1, active compounds read low 0.975 | S. cerevisiae deletion strains, locus YNR052C, strain pop2, active compounds read low 0.989 | S. cerevisiae deletion strains, locus YOL006C, strain TOP1, active compounds read low 1.02 | S. cerevisiae deletion strains, locus YOL012C, strain htz1 0.724 | S. cerevisiae deletion strains, locus YOL147C, strain pex11, active compounds read low 0.992 | S. cerevisiae deletion strains, locus YOR001W, strain rrp6, active compounds read low 0.988 | S. cerevisiae deletion strains, locus YOR061W, strain CKA2, active compounds read low 1 | S. cerevisiae deletion strains, locus YOR069W, strain VPS5, active compounds read low 1 | S. cerevisiae deletion strains, locus YOR070C, strain gyp1, active compounds read low 0.974 | S. cerevisiae deletion strains, locus YOR080W, strain dia2, active compounds read low 0.971 | S. cerevisiae deletion strains, locus YOR083W, strain WHI5, active compounds read low 0.974 | S. cerevisiae deletion strains, locus YOR106W, strain vam3, active compounds read low 0.973 | S. cerevisiae deletion strains, locus YOR136W, strain idh2, active compounds read low 0.998 | S. cerevisiae deletion strains, locus YOR144C, strain elg1, active compounds read low 0.997 | S. cerevisiae deletion strains, locus YOR184W, strain ser1, active compounds read low 0.983 | S. cerevisiae deletion strains, locus YOR265W, strain rbl2, active compounds read low 1 | S. cerevisiae deletion strains, locus YOR270C, strain vph1, active compounds read low 0.942 | S. cerevisiae deletion strains, locus YOR290C, strain snf2, active compounds read low 0.991 | S. cerevisiae deletion strains, locus YOR316C, strain cot1, active compounds read low 0.994 | S. cerevisiae deletion strains, locus YPL051W, strain arl3, active compounds read low 0.983 | S. cerevisiae deletion strains, locus YPL055C, strain LGE1, active compounds read low 1.03 | S. cerevisiae deletion strains, locus YPL078C, strain atp4, active compounds read low 0.988 | S. cerevisiae deletion strains, locus YPL106C, strain sse1, active compounds read low 0.939 | S. cerevisiae deletion strains, locus YPL240C, strain hsp82, active compounds read low 0.992 | S. cerevisiae deletion strains, locus YPR119W, strain clb2, active compounds read low 0.997 | S. cerevisiae deletion strains, locus YPR141C, strain kar3, active compounds read low 1.01 | S. cerevisiae deletion strains, locus YPR163C, strain tif3, active compounds read low 0.997 | S. cerevisiae deletion strains, locus YPR167C, strain met16, active compounds read low 0.988 | S. cerevisiae deletion strains, strain wtn01, active compounds read low 0.978 | S. cerevisiae strains, strain wild type, active compounds read low 0.998
